Our source for the binding signal values is article PMC7862700, “An all-to-all approach to the identification of sequence-specific readers for epigenetic DNA modifications on cytosine”.

Common to all, as to assay: DAPPL (digital affinity profiling via proximity ligation, sequencing); 10 mM Tris-HCl pH 7.5, 50 mM NaCl, 1 mM DTT, 4% glycerol, room temperature, 30 min; GST-TFs on glutathione beads, 16-mer random dsDNA library, 0.1% formaldehyde crosslink after washing; high values mean tight binding
One assay concerns the target T1, FLI1 (Homo sapiens, UniProt Q01543 1-452).
T1 sequence: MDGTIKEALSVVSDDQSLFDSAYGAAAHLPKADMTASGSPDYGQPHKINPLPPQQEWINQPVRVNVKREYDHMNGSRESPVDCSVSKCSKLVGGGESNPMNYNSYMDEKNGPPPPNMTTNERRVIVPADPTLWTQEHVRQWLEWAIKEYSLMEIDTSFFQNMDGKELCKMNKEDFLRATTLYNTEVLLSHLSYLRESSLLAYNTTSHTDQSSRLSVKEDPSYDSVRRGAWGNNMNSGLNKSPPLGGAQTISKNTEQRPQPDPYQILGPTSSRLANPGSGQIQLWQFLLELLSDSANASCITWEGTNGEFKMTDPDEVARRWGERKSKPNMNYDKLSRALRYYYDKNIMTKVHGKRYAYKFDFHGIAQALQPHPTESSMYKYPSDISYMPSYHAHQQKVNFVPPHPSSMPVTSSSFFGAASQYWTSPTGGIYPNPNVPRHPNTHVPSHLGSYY
As to conditions: protein: recombinant; tags: N-terminal GST; dsDNA, one strand shown. The method, boiled down: (§1)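 The binding signal reported is, for every hexamer, its read frequency for a factor over its read frequency for the tag-only sample. Reads came from pools of yeast-expressed, GST-fused human transcription factors on glutathione beads, barcoded with DNA and mixed with that sample, which were incubated with 200 nmole of a random double-stranded 16-mer DNA library in Tris/NaCl/DTT/glycerol buffer at room temperature for 30 min. After washing, the pools were crosslinked with 0.1% formaldehyde, proximity-ligated with BsaI/T4 ligase for 1 h at 37 °C, PCR-amplified and sequenced on an Illumina NextSeq500.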

A further assay deals with T2, ELK1 (Homo sapiens, UniProt P19419 1-428).
T2 sequence: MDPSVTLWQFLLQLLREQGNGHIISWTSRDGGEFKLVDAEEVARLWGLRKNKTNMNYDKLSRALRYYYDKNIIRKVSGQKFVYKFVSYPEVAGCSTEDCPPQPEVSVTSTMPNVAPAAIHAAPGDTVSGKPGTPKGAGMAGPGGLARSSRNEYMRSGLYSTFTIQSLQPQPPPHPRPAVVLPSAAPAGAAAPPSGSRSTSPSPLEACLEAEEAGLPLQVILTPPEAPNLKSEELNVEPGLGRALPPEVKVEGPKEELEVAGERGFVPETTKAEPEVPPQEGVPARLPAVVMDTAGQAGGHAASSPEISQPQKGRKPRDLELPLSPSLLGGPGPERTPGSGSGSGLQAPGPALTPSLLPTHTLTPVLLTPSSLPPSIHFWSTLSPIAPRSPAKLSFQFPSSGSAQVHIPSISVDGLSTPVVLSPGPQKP
As to conditions: protein: recombinant; tags: N-terminal GST; dsDNA, one strand shown. The method, boiled down: as §1

The next assay addresses T3, GABPA (Homo sapiens, UniProt Q06546 1-454).
T3 sequence: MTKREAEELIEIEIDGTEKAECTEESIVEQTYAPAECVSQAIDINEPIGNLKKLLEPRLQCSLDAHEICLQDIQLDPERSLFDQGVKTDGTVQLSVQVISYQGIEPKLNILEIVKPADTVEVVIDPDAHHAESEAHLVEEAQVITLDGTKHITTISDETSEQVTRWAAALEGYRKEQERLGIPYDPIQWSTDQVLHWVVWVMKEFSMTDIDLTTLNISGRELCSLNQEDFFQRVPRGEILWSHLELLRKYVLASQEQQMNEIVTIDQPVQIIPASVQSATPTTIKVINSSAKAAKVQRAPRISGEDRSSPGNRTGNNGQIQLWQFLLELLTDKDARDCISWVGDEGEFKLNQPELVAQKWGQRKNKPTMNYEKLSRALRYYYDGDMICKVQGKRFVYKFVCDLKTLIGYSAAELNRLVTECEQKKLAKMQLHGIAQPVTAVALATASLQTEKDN
As to conditions: protein: recombinant; tags: N-terminal GST; dsDNA, one strand shown. An outline of the steps:
as §1

The target of a further assay is T4, ERG (Homo sapiens, UniProt P11308 1-479).
T4 sequence: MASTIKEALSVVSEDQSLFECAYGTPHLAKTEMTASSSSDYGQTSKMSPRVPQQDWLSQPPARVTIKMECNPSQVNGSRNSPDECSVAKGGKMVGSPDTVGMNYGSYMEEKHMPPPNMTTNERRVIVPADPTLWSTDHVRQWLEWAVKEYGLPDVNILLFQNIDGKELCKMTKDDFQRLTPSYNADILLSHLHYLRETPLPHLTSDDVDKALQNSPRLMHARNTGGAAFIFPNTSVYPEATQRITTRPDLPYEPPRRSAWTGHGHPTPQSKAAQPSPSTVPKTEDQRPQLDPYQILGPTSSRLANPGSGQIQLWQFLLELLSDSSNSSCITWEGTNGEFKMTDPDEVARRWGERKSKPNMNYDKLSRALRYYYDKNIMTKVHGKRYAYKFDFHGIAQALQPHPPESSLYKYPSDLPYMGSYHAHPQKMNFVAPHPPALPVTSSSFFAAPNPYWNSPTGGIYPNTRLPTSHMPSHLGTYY
The note with it: protein: recombinant; tags: N-terminal GST; dsDNA, one strand shown. The method, boiled down:
as §1

For a further assay, the target named is ELF1 (Homo sapiens, UniProt P32519 1-619). As to conditions: protein: recombinant; tags: N-terminal GST; dsDNA, one strand shown. An outline of the steps: as §1
Sequence of ELF1 (P32519 whole entry): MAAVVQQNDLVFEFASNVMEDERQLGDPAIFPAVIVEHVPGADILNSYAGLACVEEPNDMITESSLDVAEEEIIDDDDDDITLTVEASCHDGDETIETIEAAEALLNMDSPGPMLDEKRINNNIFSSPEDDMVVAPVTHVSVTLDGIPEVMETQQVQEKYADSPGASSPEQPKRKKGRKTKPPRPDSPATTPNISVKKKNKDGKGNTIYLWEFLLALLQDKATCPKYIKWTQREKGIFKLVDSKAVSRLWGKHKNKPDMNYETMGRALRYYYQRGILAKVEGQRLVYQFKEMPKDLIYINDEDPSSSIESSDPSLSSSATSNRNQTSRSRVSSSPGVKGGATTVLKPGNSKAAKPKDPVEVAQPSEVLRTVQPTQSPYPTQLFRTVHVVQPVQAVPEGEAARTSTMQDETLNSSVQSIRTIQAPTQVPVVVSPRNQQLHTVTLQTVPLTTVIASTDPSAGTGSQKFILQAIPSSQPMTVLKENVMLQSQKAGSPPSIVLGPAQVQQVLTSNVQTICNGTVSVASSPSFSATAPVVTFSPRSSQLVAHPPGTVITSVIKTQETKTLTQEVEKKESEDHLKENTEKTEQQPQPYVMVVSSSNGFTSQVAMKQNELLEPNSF
The next assay addresses T5, EHF (Homo sapiens, UniProt Q9NZC4 1-300).
T5 sequence: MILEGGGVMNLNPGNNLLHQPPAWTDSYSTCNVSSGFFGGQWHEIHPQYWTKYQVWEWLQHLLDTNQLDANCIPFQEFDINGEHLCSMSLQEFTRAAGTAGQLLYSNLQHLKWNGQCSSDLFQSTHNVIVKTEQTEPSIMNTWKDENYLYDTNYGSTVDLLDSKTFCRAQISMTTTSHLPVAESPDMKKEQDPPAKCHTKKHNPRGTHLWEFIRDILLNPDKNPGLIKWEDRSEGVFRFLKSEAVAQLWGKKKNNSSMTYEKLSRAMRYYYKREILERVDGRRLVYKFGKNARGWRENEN
As to conditions: protein: recombinant; tags: N-terminal GST; dsDNA, one strand shown. An outline of the steps:
as §1

A further assay has as its target SPI1 (Homo sapiens, UniProt P17947 1-270). The note with it: protein: recombinant; tags: N-terminal GST; dsDNA, one strand shown. An outline of the steps: as §1
The target of the next assay is SPIB (Homo sapiens, UniProt Q01892 1-262). As to conditions: protein: recombinant; tags: N-terminal GST; dsDNA, one strand shown. The method, boiled down: as §1
Sequence of SPIB (Q01892 whole entry): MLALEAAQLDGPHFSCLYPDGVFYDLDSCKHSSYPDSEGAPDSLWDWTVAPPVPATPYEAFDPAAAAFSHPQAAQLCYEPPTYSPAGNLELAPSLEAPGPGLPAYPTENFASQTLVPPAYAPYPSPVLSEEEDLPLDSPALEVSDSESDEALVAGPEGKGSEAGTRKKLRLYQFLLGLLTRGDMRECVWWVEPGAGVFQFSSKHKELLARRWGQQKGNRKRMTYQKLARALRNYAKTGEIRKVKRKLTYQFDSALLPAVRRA
Another assay addresses T6, ELK3 (Homo sapiens, UniProt P41970 1-407).
T6 sequence: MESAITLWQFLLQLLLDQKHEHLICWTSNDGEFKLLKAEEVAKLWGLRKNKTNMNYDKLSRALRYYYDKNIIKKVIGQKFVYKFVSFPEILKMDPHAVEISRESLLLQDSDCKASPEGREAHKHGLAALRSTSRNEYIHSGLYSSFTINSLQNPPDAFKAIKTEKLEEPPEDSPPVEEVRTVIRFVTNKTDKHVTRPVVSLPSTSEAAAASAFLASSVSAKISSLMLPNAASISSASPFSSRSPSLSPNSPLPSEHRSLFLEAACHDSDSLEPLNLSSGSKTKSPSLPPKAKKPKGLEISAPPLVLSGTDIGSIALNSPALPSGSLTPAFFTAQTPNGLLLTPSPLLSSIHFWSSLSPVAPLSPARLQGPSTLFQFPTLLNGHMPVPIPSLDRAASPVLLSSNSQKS
The note with it: protein: recombinant; tags: N-terminal GST; dsDNA, one strand shown. The method, boiled down: as §1

The target of a further assay is T7, FEV (Homo sapiens, UniProt Q99581 1-238).
T7 sequence: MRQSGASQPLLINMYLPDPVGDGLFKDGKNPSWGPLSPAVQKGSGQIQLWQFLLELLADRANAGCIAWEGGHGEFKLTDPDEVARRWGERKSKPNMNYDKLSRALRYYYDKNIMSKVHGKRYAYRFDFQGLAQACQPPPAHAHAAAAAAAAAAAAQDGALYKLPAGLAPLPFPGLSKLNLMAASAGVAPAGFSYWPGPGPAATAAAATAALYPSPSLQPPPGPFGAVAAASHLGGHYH
As to conditions: protein: recombinant; tags: N-terminal GST; dsDNA, one strand shown. The method, boiled down: as §1

The target in the next assay is ETV5 (Homo sapiens, UniProt P41161 1-510). As to conditions: protein: recombinant; tags: N-terminal GST; dsDNA, one strand shown. An outline of the steps: as §1
Sequence of ETV5 (P41161 whole entry): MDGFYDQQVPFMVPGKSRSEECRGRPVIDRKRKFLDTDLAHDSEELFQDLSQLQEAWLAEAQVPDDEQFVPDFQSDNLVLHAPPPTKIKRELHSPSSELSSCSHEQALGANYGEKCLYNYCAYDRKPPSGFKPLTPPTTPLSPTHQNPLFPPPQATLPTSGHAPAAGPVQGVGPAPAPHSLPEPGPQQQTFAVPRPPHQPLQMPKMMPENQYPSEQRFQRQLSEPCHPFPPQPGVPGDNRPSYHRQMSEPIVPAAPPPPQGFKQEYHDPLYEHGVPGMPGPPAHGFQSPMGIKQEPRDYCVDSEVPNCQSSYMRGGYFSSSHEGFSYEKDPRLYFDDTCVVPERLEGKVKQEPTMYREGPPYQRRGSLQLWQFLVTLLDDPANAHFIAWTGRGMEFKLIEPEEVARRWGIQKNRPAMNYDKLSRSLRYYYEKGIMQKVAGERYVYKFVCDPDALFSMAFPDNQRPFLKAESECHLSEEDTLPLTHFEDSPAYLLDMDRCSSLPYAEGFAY
For a further assay, the target named is HSF1 (Homo sapiens, UniProt Q00613 1-529). The note with it: protein: recombinant; tags: N-terminal GST; chain copies: 3; dsDNA, one strand shown. The method, boiled down: as §1
Sequence of HSF1 (Q00613 whole entry): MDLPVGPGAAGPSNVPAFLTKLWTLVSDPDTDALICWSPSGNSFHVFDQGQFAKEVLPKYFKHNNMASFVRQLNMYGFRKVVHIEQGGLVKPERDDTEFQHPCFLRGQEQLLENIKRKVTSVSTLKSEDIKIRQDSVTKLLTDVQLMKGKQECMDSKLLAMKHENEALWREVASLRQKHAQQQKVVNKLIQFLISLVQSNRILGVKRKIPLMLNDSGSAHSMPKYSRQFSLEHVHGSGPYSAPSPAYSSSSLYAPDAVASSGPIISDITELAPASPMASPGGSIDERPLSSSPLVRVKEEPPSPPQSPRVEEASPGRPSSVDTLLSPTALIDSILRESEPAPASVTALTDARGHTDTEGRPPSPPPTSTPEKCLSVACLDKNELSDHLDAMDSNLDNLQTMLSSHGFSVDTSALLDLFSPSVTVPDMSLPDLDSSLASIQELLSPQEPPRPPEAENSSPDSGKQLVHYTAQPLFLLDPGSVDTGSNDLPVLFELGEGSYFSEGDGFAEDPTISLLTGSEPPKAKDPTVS
The target of the next assay is T8, SPIC (Homo sapiens, UniProt Q8N5J4 1-248).
T8 sequence: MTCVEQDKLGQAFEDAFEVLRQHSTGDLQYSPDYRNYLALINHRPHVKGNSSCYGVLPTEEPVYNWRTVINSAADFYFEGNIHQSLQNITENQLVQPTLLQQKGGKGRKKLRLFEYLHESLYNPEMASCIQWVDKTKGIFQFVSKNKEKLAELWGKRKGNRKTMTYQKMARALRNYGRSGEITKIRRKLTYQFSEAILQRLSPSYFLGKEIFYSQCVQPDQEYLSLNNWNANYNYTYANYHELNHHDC
As to conditions: protein: recombinant; tags: N-terminal GST; dsDNA, one strand shown. The method, boiled down:
as §1

A further assay addresses ELF4 (Homo sapiens, UniProt Q99607 1-663). As to conditions: protein: recombinant; tags: N-terminal GST; dsDNA, one strand shown. An outline of the steps: as §1
A further assay concerns the target T9, ELK4 (Homo sapiens, UniProt P28324-2 1-405).
T9 sequence: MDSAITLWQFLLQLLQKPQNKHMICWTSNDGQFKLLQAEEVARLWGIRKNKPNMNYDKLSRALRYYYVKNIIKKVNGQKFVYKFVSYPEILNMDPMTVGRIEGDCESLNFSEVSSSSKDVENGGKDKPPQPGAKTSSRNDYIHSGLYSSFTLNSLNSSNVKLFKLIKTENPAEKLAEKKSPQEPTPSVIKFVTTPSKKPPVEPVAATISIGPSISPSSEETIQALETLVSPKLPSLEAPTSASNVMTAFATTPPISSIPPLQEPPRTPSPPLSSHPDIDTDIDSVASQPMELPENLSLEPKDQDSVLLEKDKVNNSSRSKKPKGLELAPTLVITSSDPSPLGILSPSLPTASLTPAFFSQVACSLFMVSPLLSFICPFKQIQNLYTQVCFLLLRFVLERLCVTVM
As to conditions: protein: recombinant; tags: N-terminal GST; dsDNA, one strand shown. The method, boiled down:
as §1

The next assay concerns the target T10, ETV2 (Homo sapiens, UniProt O00321 1-342).
T10 sequence: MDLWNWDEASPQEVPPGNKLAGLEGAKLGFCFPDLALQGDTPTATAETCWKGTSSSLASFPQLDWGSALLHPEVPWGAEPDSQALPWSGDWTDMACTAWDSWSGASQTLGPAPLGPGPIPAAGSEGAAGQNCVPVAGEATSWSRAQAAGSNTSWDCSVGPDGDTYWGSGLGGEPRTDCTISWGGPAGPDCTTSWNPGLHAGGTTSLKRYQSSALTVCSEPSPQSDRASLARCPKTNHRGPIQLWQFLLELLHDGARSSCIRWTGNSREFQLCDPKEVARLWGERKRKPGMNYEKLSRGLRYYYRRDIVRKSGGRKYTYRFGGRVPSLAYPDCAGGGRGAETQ
As to conditions: protein: recombinant; tags: N-terminal GST; dsDNA, one strand shown. An outline of the steps: as §1

The next assay has as its target CRX (Homo sapiens, UniProt O43186 1-299). The note with it: protein: recombinant; tags: N-terminal GST; dsDNA, one strand shown. An outline of the steps:
as §1

Another assay has as its target ETV1 (Homo sapiens, UniProt P50549 1-477). As to conditions: protein: recombinant; tags: N-terminal GST; dsDNA, one strand shown. The method, boiled down:
as §1

Sequence of ELF4 (Q99607 whole entry): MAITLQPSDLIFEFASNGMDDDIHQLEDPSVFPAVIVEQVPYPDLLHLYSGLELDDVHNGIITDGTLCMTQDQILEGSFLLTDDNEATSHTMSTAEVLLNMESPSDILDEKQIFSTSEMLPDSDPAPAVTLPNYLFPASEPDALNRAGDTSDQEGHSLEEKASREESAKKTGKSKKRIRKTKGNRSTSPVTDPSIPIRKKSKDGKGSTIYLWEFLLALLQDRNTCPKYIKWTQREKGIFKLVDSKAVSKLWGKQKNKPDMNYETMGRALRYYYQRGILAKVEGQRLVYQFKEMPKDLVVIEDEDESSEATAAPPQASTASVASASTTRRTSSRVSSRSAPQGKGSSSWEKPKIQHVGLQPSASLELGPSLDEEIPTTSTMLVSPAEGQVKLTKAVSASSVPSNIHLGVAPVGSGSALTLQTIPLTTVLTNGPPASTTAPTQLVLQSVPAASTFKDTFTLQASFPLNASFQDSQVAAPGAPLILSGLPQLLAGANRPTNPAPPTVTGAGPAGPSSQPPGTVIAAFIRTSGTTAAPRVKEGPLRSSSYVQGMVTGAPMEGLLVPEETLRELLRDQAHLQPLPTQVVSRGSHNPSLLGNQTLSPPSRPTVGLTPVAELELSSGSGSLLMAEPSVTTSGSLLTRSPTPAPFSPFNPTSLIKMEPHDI
Sequence of ETV1 (P50549 whole entry): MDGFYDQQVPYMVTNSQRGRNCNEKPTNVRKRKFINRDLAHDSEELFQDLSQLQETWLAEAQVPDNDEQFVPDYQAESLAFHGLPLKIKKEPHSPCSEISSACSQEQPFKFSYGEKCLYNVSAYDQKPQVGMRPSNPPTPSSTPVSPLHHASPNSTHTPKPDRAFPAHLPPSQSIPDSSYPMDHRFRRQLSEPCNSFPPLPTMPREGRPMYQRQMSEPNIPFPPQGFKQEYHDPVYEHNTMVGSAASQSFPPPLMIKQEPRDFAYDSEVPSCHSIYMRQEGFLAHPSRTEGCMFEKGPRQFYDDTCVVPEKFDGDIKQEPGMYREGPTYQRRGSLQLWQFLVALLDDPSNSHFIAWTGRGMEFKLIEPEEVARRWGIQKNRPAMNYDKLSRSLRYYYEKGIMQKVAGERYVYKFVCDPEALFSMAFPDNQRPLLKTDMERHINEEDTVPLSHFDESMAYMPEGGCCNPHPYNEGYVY
Sequence of CRX (O43186 whole entry): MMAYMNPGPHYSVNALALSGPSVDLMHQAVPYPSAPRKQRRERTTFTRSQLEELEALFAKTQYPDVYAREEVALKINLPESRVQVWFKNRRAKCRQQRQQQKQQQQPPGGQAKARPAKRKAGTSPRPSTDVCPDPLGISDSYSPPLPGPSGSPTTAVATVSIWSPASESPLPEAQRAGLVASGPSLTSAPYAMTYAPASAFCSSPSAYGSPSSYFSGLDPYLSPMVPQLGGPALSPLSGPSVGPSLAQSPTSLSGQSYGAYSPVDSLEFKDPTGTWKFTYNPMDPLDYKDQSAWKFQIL

For TCGCAA, the binding signal with FLI1 was 1.21 fold enrichment (6-mer frequency, TF over GST control); with ELK1, 1.22 fold enrichment (6-mer frequency, TF over GST control); with GABPA, 1.19 fold enrichment (6-mer frequency, TF over GST control); in the assay with ERG it was 1.16 fold enrichment (6-mer frequency, TF over GST control); with ELF1, 1.19 fold enrichment (6-mer frequency, TF over GST control); with EHF, 1.18 fold enrichment (6-mer frequency, TF over GST control). In addition, the binding signal with SPI1 was 1.03 fold enrichment (6-mer frequency, TF over GST control); with SPIB it was 1.08 fold enrichment (6-mer frequency, TF over GST control); with ELK3, 1.06 fold enrichment (6-mer frequency, TF over GST control); with FEV, 1.11 fold enrichment (6-mer frequency, TF over GST control); with ETV5 it was 1.06 fold enrichment (6-mer frequency, TF over GST control); with HSF1, 1.22 fold enrichment (6-mer frequency, TF over GST control). In addition, the binding signal is 1.32 fold enrichment (6-mer frequency, TF over GST control) in the assay with SPIC; 1.15 fold enrichment (6-mer frequency, TF over GST control) with ELF4; 1.03 fold enrichment (6-mer frequency, TF over GST control) with ELK4; 1.18 fold enrichment (6-mer frequency, TF over GST control) with ETV2; 1.05 fold enrichment (6-mer frequency, TF over GST control) with CRX; 1.1 fold enrichment (6-mer frequency, TF over GST control) with ETV1.
